# An excerpt weighted towards active compounds, which were near 3.4% of everything screened.
# PAFAH1B3 FP inh – inhibitors of human PAFAH1B3 | Q15102 | recombinant PAFAH1B3, FP-rhodamine probe, fluorescence polarization | inhibition, % at 3.39 µM | hit rate 0.28% among 340,000;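 active = inhibition above the screen-wide average of all tested compounds plus 3 SD, cut at about 25% in these data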
# Target sequence (Q15102 whole entry, looked up): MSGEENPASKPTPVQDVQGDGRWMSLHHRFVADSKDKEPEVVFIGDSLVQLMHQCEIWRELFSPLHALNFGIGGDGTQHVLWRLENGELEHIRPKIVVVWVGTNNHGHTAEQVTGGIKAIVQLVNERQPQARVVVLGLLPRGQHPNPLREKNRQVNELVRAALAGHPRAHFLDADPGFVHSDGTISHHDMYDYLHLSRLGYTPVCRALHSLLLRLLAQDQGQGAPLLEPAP
# PAFAH1B2 FP inh – blocks human PAF acetylhydrolase 1b catalytic subunit 2 | hit rate 1.2% among 340,000 | recombinant PAFAH1B2, FP-rhodamine activity probe, fluorescence polarization | inhibition, % at 3.39 µM | P68402;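 active = inhibition above the mean of all tested compounds plus 3 SD, cut at about 24% in these data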
# PP1 inh – counter-screen for PP5 inhibitors: inhibitors of human PP1-alpha; inhibition, % at 6.7 µM; P62136; purified PP1alpha, OMFP fluorescence; hit rate 0.9% among 320,000;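 active = inhibition above the mean inhibition of all tested compounds plus 3 SD, computed separately for each screening campaign, cut at about 15% in these data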
# Target sequence (P62136 whole entry, looked up): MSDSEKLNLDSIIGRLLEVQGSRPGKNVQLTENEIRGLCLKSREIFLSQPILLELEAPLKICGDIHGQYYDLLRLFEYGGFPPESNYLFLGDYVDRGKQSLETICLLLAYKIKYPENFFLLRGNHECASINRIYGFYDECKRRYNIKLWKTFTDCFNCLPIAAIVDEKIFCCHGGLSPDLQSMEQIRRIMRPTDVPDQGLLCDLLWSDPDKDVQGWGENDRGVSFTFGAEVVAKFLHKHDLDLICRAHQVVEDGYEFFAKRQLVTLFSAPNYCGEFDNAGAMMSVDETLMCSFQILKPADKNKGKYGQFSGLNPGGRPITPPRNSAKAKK
# pPAFAH FP inh – inhibitors of human plasma PAF acetylhydrolase (pPAFAH) | hit rate 1.5% among 330,000 | AID 463082 | Q13093 | recombinant pPAFAH, FP-rhodamine probe fluorescence polarization | inhibition, % at 3.39 µM;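 active = inhibition above the mean inhibition across the screen plus 3 SD, cut at about 25% in these data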;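 also: inhibitors block binding of the rhodamine activity-based probe so polarization drops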
# PP5 inh – blocks human protein phosphatase 5 activity; purified PP5c, OMFP substrate fluorescence; P53041; hit rate 0.18% among 320,000; AID 1987; inhibition, % at 6.7 µM;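 active = inhibition above the campaign's mean inhibition across all tested compounds plus 3 SD, cut at about 9.5% in these data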
# PAFAH2 FP inh – PAFAH2 (human) inhibition. recombinant PAFAH2, FP-rhodamine activity probe, fluorescence polarization. Q99487. inhibition, % at 3.39 µM. AID 492956. hit rate 0.99% among 340,000;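 active = inhibition above the mean over all tested compounds plus 3 SD, cut at about 30% in these data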;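 also: inhibitors block probe labeling of enzyme so polarization drops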
# Numbers stand for hits; 0 = inactive; - = no result shown.
SMILES,PAFAH1B3 FP inh,PAFAH1B2 FP inh,PP1 inh,pPAFAH FP inh,PP5 inh,PAFAH2 FP inh
Cc1ccc(S(=O)(=O)CCC(=O)Oc2ccc(-c3nnco3)cc2)cc1,0,0,0,29,0,0
CSCCC(NS(=O)(=O)c1ccc(Cl)cc1)C(=O)OCc1c(Cl)cccc1Cl (configuration not stated),0,27,0,0,0,0
O=C(CCCn1nnnc1CN1CCOCC1)N1CCC(c2ccccc2F)C1 (configuration not stated),0,0,-,-,-,0
O=C(NC1CC1)C1Nc2ccc(OC(F)(F)F)cc2C2C=CCC12 (configuration not stated),0,0,0,0,0,0
O=C(C[C@@H]1C/C=C\C[C@@H](Cc2ccc(F)cc2)C(=O)OCCNC1=O)N[C@H](CO)Cc1ccccc1,0,27,-,0,-,0
O=S(=O)(NCc1ccc(Cl)cc1)c1ccc(Cl)nc1,0,34,0,0,0,0
CSC(=Nc1ccccc1)C(C#N)c1nc2ccccc2[nH]1 (configuration not stated),0,0,0,31,0,0
Cc1c(CCC(=O)O)c(=O)oc2cc(OCc3ccccc3Br)ccc12,0,0,0,33.1,0,0
Cc1ccccc1CSc1nc2c(c(=O)[nH]1)CCCC2,-,-,0,50.5,0,-
O=S(=O)(Nc1ccccc1)c1ccc(S(=O)(=O)N2CCCC2)cc1,0,0,0,27,0,0
N#Cc1c(N)nc2c(c1N)CC(=O)N2c1ccc(Cl)cc1,0,24,0,0,0,0
CC(C)(C)C1CCc2c(sc(NC(=O)C3CC=CCC3C(=O)O)c2C#N)C1 (configuration not stated),0,59,0,31,0,0
CC(=O)Nc1ccc2nc(NS(=O)(=O)c3ccc(C)cc3)sc2c1,0,0,0,26,0,0
CCn1c(CSc2nccn2C)nc2cc(C(=O)O)ccc21,0,30,0,0,0,0
CC(C)(C)[C@H]1COC(=O)[C@@H](Cc2ccc(F)cc2)CC/C=C/C[C@@H](CC(=O)N[C@H](CO)Cc2ccccc2)C(=O)N1,0,31,-,0,-,0
N#CC(c1ccc(=O)[nH]n1)c1ccc(Cl)cc1Cl (configuration not stated),0,0,0,34,0,0
CC(C)C1Nc2ccc(S(N)(=O)=O)cc2C2C=CCC21 (configuration not stated),0,32,0,0,0,0
CC(=O)Nc1ccc(S(=O)(=O)NC(C(=O)O)C(C)O)cc1 (configuration not stated),0,0,0,0,0,0
Cc1ccc(CNC(=O)C(=O)NCC2CCCN2S(=O)(=O)c2cc(C)ccc2C)cc1 (configuration not stated),0,28,0,0,0,0
O=C(N/N=C/c1c(O)n(Cc2ccccc2)c(=O)c2ccccc12)c1cccnc1,0,0,0,0,0,0
O=C(CNC(=O)c1cccc(Br)c1)N/N=C/c1cccs1,0,0,0,0,0,0
O=C(Oc1ccccc1)N1CCCC1,0,0,0,0,0,0
COc1ccccc1CC(=O)NCc1ccc2c(c1)OCO2,0,0,0,0,0,0
O=C(O)c1cc(N2C(=O)C3C4C=CC(C4)C3C2=O)ccc1N1CCOCC1 (configuration not stated),0,0,0,0,0,0
CC(C)(C)OC(=O)NCCCC1=CC2=CC(=O)C(C)(OC(=O)C3CCCC3)C(=O)C2=CO1 (configuration not stated),-,-,0,41.3,0,-
SMILES,PAFAH1B3 FP inh,PAFAH1B2 FP inh,PP1 inh,pPAFAH FP inh,PP5 inh,PAFAH2 FP inh
CN(NS(=O)(=O)c1ccc(Cl)cc1)c1ncc(C(F)(F)F)cc1Cl,0,28,0,0,0,0
Cc1ccc(NC(=O)c2ccc([N+](=O)[O-])s2)cc1S(=O)(=O)N1CCOCC1,0,0,-,0,-,0
NC1=NC(=Nc2cccc(S(=O)(=O)N3CCOCC3)c2)c2ccccc21,0,0,0,0,0,0
CCOC(=O)c1cccc(NC(=O)CSc2nnc(C)n2CC2CCCO2)c1 (configuration not stated),0,0,0,0,0,0
Cc1ccccc1CSc1nc(C(C)(C)C)cc(=O)[nH]1,-,-,0,0,0,-
O=C1CSC(=S)N1Nc1ccccc1,0,0,-,-,-,0
Cc1ccc(NC(=O)CSc2nnc3n2CCCCC3)cc1,0,0,0,0,0,0
Cn1cccc1CC(=O)N/N=C/C=C/c1ccco1,0,0,0,27,0,0
Cc1ccc(CSc2nc(N)cc(=O)[nH]2)cc1,0,24.5,0,0,0,0
CS(=O)(=O)c1ccc(C(=O)Nc2ccc(N3CCCC3)cc2)c(Cl)c1,0,0,0,0,0,0
CC(CCc1ccccc1)NC(=O)COC(=O)c1cccn1C (configuration not stated),0,0,0,0,0,0
COc1ccc(N(Cc2ccccc2)S(=O)(=O)c2cc(C(=O)O)ccc2Cl)cc1,0,0,0,0,0,0
O=C(COc1ccc(S(=O)(=O)NC2CCCCC2)cc1)N1CCN(c2cccc(Cl)c2)CC1,0,0,0,28,0,0
CN(Cc1nc(-c2cnccn2)no1)CC1(c2ccccc2)CC1(C)C (configuration not stated),0,26,0,0,0,0
COc1ccc(NC(=O)Cc2c(F)cccc2Cl)c(OC)c1,0,0,0,0,0,0
CC1CN(C(=S)Nc2ccccc2)C(C)CN1C=O (configuration not stated),0,0,-,-,-,0
Cc1ccc(-c2csc(N3N=C(c4ccccc4)/C(=C\c4ccc(N(C)C)cc4)C3=O)n2)cc1,-,-,0,28,0,-
NS(=O)(=O)c1ccc2c(c1)C1C=CCC1C(C1CC=CCC1)N2 (configuration not stated),0,0,0,28,0,0
COc1cc(C2Nc3cccc4cccc(c34)N2)ccc1O,37.4,24.7,0,0,0,0
O=C(Nc1ccc2[nH]ncc2c1)c1ccccc1Cl,0,0,0,0,0,0
CC(C)(C)C(=O)Nc1ccc(Cc2ccncc2)cc1,0,0,0,0,0,0
O=C(COC(=O)C1CC2C=CC1C2)NCc1ccc(F)cc1 (configuration not stated),0,0,0,0,0,0
COc1cccc(CNC(=O)CCNS(=O)(=O)c2ccc(C)cc2)c1,0,0,0,0,0,0
O=C(NCCCc1ccccc1)c1cncc(Br)c1,0,0,0,0,0,0
Cc1nnc(NC(=O)CC23CC4CC(CC(C4)C2)C3)s1,0,28,0,0,0,0
Cc1cc2cc(C(c3nnnn3Cc3ccco3)N3CCc4ccccc43)c(=O)[nH]c2cc1C (configuration not stated),0,0,0,30.4,0,0
Cc1cccc(N2C(=O)C(O)=C(C(=O)c3cccs3)C2c2ccc(Cl)cc2)n1 (configuration not stated),0,0,17,0,0,0
N/C(=N\N=C/c1ccc(F)cc1)N/N=C\c1ccc(F)cc1,0,0,16,0,0,0

# Screening data as filed in PubChem.
